Results filed as inconclusive are left out. The source made the active and inactive calls. Unless noted, the call rests on the fitted dose curve; in most records, active means well fitted curve in the direction sought with a large enough effect in the repeat runs; inconclusive means weak or mixed curves; inactive means no such curve, though single readings can be large; an effect the other way counts as inactive or inconclusive.
Legend:
[1] = qHTS assay for small molecule agonists of the p53 signaling pathway (AID 651631; calls by dose curve; further: nearly all actives have a fitted effect of over 15% in size)
Summary of the method: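 Testing took place in human colorectal HCT-116 cells with stable p53RE-driven beta-lactamase. After 16 h of compound exposure at 37 °C, a FRET substrate was added and fluorescence recorded 2 h later.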

[2] = qHTS assay for small molecules that induce genotoxicity in human embryonic kidney cells expressing luciferase-tagged ATAD5 (AID 651632); further: nearly all actives have a fitted effect of over 15% in size
Summary of the method: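 Luminescent reporter readout, HEK293T ATAD5-luc line: 16 hr drug exposure (37C, 5% CO2) followed by Amplite, 30 min RT.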

[3] = qHTS assay for small molecule agonists of the p53 signaling pathway - cell viability (AID 651633; calls by dose curve; further: series mostly up to about 83 µM; nearly all actives have a fitted effect of over 30% in size)
Summary of the method: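 p53RE-bla cells were treated with compound for 16 hours at 37 C. Cytotoxicity was then measured as CellTiter-Glo luminescence after 30 min at room temperature.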

[4] = qHTS assay for small molecules that induce genotoxicity in human embryonic kidney cells expressing luciferase-tagged ATAD5 - cell viability (AID 651634; calls by dose curve; further: nearly all actives have a fitted effect of over 25% in size)
Summary of the method: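 Viability read: CellTiter-Fluor fluorescence, 30 min at 37C. Cells: HEK293T, luciferase-tagged ATAD5. Exposure: 15.5 hr, 37C, 5% CO2, compound or DMSO vehicle.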

[5] = qHTS assay for small molecule disruptors of the mitochondrial membrane potential - cell viability (AID 720634; calls by dose curve;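 further: human HepG2 liver cancer cells; series mostly up to about 83 µM; nearly all actives have a fitted effect of over 20% in size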)
Summary of the method: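 HepG2, 1 hr compound, 37 C. ATP luminescence via CellTiter-Glo, 30 min RT, same well as m-MPI.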

[6] = qHTS assay to test for compound auto fluorescence at 590 nm (red) in HepG2 cells (AID 720674)
Summary of the method: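 Seeding: 2,000 HepG2 cells/well, MEM/10% FBS, overnight 37 C. Dosing: compound vs DMSO. Incubation: 1 hr, 37 C, 5% CO2. Read: fluorescence 540 ex/590 em, Rose Bengal sodium as red reference.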

[7] = qHTS assay to test for compound auto fluorescence at 535 nm (green) in HepG2 cells (AID 720675)
[8] = qHTS assay to test for compound auto fluorescence at 460 nm (blue) in HEK293 cells (AID 720678)
Summary of the method: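 Intrinsic compound fluorescence is recorded in live HEK293 cultures after overnight incubation at 37C, 5% CO2, using excitation 405 nm and emission 460 nm. Values are referenced to triamterene.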

[9] = qHTS assay to test for compound auto fluorescence at 590 nm (red) in HEK293 cells (AID 720679)
Summary of the method: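 Red autofluorescence, HEK293 cells: 2,000 cells/well; attach 4-5 hr 37C; add 23 nL cpd or DMSO; incubate o/n 37C 5% CO2; read Ex540/Em590; Rose Bengal sodium reference.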

[10] = qHTS assay to test for compound auto fluorescence at 535 nm (green) in HEK293 cells (AID 720680)
[11] = qHTS assay to test for compound auto fluorescence at 460 nm (blue) in HEK293 cell free culture (AID 720681)
Summary of the method: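 Compounds were added to cell-free DMEM with 10% FBS and fluorescence read directly. The blue channel used 405 nm excitation and 460 nm emission, with triamterene as the reference fluorophore.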

[12] = qHTS assay to test for compound auto fluorescence at 535 nm (green) in HEK293 cell free culture (AID 720682)
Summary of the method: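 DMEM + 10% FBS, cell-free; cpd or DMSO pinned in; Ex485/Em535 read; output as fluorescein-equivalent signal.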

[13] = qHTS assay to test for compound auto fluorescence at 590 nm (red) in HEK293 cell free culture (AID 720683)
Summary of the method: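 Cell-free wells of DMEM with 10% FBS received compound, and intrinsic fluorescence was read at excitation/emission 540/590 nm. Values expressed as equivalence to Rose Bengal sodium.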

[14] = qHTS assay to test for compound auto fluorescence at 590 nm (red) in HepG2 cell free culture (AID 720684)
Summary of the method: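 Compound was pinned into wells holding MEM with 10% FBS and no cells, and red fluorescence was read at Ex/Em 540/590 nm. Signal is expressed as auto fluorescence equivalency relative to Rose Bengal sodium.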

[15] = qHTS assay to test for compound auto fluorescence at 460 nm (blue) in HepG2 cell free culture (AID 720685)
Summary of the method: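 Compound (23 nL) or DMSO pinned into cell-free MEM with 10% FBS; blue fluorescence read at 405/460 nm excitation/emission, expressed as auto-fluorescence equivalency to triamterene.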

[16] = qHTS assay to test for compound auto fluorescence at 535 nm (green) in HepG2 cell free culture (AID 720686)
[17] = qHTS assay to test for compound auto fluorescence at 460 nm (blue) in HepG2 cells (AID 720687)
Summary of the method: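 HepG2 cells in MEM with 10% FBS, attached overnight at 37 C, were exposed to compound or DMSO for 1 hr at 37 C, 5% CO2. Blue fluorescence was read at 405/460 nm, with triamterene as reference fluorophore.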

[18] = qHTS assay for small molecule disruptors of the mitochondrial membrane potential (AID 720635)
Summary of the method: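 HepG2 cells exposed to compound 1 hr at 37C, then Mito-MPS dye 30 min. Ratio read of aggregate (540/590 nm) versus monomer (490/535 nm) fluorescence.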

[19] = target: Glucocorticoid receptor (Homo sapiens) (UniProt P04150); test: qHTS assay to identify small molecule antagonists of the glucocorticoid receptor (GR) signaling pathway (AID 720692; active means well fitted inhibition curve with a large enough effect in the signal ratio in the repeat runs, not every such curve was filed as active; the % refers to the signal ratio)
Summary of the method: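 Inhibition of glucocorticoid signalling is measured in HeLa cells with a GRE-controlled beta-lactamase reporter; cells are co-treated with compound and 5 nM dexamethasone (final) for 18 h before FRET substrate readout.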

[20] = target: Glucocorticoid receptor (Homo sapiens) (UniProt P04150); test: qHTS assay to identify small molecule agonists of the glucocorticoid receptor (GR) signaling pathway (AID 720691; active means well fitted activation curve with a large enough effect in the signal ratio in the repeat runs, not every such curve was filed as active; the % refers to the signal ratio)
Summary of the method: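 qHTS in GR-bla HeLa cells: 4 h settling at 37 C/5% CO2, 18 h compound incubation at 37 C, 2 h LiveBLAzer B/G FRET substrate at room temperature, fluorescence intensity measured.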

Measured: Potency

Glucocorticoid receptor (Homo sapiens), sequence (P04150 whole entry, looked up): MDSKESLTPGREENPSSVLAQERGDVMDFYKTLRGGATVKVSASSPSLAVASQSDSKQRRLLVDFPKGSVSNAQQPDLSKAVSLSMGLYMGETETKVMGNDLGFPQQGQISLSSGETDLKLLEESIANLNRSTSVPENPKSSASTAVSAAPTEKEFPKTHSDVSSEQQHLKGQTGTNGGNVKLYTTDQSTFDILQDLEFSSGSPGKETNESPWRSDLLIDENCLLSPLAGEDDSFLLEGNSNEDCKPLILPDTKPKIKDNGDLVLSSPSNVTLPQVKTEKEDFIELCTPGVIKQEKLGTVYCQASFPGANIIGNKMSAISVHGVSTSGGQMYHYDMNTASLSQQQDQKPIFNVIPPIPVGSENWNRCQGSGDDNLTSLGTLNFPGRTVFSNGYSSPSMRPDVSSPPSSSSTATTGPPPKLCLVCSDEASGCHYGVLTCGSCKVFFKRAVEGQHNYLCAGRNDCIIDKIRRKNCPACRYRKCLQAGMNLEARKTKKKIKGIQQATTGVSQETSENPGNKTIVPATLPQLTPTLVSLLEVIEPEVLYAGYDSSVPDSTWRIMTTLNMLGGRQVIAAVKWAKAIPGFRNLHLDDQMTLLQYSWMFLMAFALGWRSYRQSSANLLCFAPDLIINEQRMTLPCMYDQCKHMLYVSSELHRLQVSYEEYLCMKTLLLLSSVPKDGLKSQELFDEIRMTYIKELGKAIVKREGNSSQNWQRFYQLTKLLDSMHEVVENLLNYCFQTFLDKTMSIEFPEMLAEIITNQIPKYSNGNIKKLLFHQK

C=CC(=O)OCCCCCC
not listed: [18] | [19] | [20]
inactive: all other assays above

C#CC(C)(O)CC(C)C (centres undefined)
not listed: [20]
inactive: all other assays above

CC(C)(O)c1ccccc1
not listed: [18]
inactive: all other assays above

C=C(C)C(=O)OCCC(C)OC(=O)C(=C)C (centres undefined)
not listed: [18]
inactive: all other assays above

CC(=O)OC(C)(C)C
not listed: [18] | [19] | [20]
inactive: all other assays above

COC(=O)CCCCCCCCC(=O)OC
not listed: [18] | [19] | [20]
inactive: all other assays above

CCN1CCCC1CNC(=O)c1cc(S(N)(=O)=O)ccc1OC (centres undefined)
not listed: [18] | [19]
inactive: all other assays above

CCCCCN(CCCCC)C(=O)C(CCC(=O)O)NC(=O)c1ccc(Cl)c(Cl)c1 (centres undefined)
inactive: all assays above

CCn1cc(C(=O)O)c(=O)c2cc(F)c(N3CCN(C)CC3)cc21
not listed: [18] | [19]
inactive: all other assays above

COC(=O)[C@H]1[C@H]2C[C@@H]3c4[nH]c5cc(OC)ccc5c4CCN3C[C@H]2C[C@@H](OC(=O)COc2ccc(OC)cc2)[C@@H]1OC
not listed: [18] | [19]
inactive: all other assays above

OCCCCCCO
not listed: [18] | [19]
inactive: all other assays above

C=CCOc1nc(OCC=C)nc(OCC=C)n1
inactive: all assays above

COc1cccc(OC)c1
not listed: [18]
inactive: all other assays above

Cc1cc(C)cc(OCC2CNC(=O)O2)c1 (centres undefined)
inactive: all assays above
